Data published in PubChem BioAssay (NCATS).
Results filed as inconclusive are left out. The source made the active and inactive calls. Unless noted, calls follow the shape of the full dose curve.

Legend:
[1] = qHTS for Inhibitors of the Functional Ribonucleoprotein Complex (vRNP) of Lassa (LASV) Arenavirus: LASV Primary Screen - GLuc reporter signal (AID 1347082; calls by dose curve; tested in HEK293 reporter line; also: nearly all actives have a fitted effect of over 60% in size; as to activity change, negative = inhibition: series mostly up to about 57 µM)
[2] = qHTS for Inhibitors of the Functional Ribonucleoprotein Complex (vRNP) of Lassa (LASV) Arenavirus: Viability assay - alamar blue signal for LASV Primary Screen (AID 1347083; calls by dose curve; tested in HEK293 reporter line; also: nearly all actives have a fitted effect of over 80% in size; as to activity change, negative = reduced viability: series mostly up to about 57 µM)
[3] = qHTS for Inhibitors of the Functional Ribonucleoprotein Complex (vRNP) of Lymphocytic Choriomeningitis Arenaviruses (LCMV): Viability assay - alamar blue signal for LCMV Primary Screen (AID 1347085; calls by dose curve; tested in HEK293 reporter line; also: nearly all actives have a fitted effect of over 80% in size; as to activity change, negative = lower viability: series mostly up to about 57 µM)
[4] = target: Nucleoprotein (Lymphocytic choriomeningitis virus (strain Armstrong)) (UniProt P09992); experiment: qHTS for Inhibitors of the Functional Ribonucleoprotein Complex (vRNP) of Lymphocytic Choriomeningitis Arenaviruses (LCMV): LCMV Primary Screen - GLuc reporter signal (AID 1347086); also: nearly all actives have a fitted effect of over 70% in size; as to activity change, negative = inhibition: series mostly up to about 57 µM
% is scaled to controls: 0 for no effect and ±100 for the full control effect; potency is read from the fitted curve at half-maximal effect.

Chain of Nucleoprotein (Lymphocytic choriomeningitis virus (strain Armstrong)) (P09992 whole entry, looked up): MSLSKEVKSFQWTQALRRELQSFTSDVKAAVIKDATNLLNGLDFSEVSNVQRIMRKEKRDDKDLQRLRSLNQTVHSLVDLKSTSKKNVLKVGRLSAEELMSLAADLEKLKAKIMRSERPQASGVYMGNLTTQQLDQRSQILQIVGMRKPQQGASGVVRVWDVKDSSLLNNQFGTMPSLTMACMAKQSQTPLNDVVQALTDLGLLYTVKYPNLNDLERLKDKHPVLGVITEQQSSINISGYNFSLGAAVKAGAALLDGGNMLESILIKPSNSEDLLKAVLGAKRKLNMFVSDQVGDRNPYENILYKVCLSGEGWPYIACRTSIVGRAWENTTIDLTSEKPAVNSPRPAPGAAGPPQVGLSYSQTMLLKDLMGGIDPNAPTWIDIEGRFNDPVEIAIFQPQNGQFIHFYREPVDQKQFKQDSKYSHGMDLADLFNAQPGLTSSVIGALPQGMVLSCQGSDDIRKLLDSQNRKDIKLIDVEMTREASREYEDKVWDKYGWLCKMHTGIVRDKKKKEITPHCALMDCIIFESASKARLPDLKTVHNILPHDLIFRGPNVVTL

COc1cc(O)c(C(C)=O)c2c1C=CC(C)(C)O2
inactive: Potency [1] | Potency [2] | Potency [3] | Potency [4]

O=C(NC(Cc1ccccc1)C(=O)O)c1ccccc1 (stereo unspecified)
inactive: Potency [1] | Potency [2] | Potency [3] | Potency [4]

c1coc(Cn2cccc2)c1
inactive: Potency [1] | Potency [2] | Potency [3] | Potency [4]

COc1ccc2c(=O)c(-c3ccc(OC)c(OC)c3)coc2c1
inactive: Potency [1] | Potency [2] | Potency [3] | Potency [4]

CSCC[C@@H](N)C(=O)O
inactive: Potency [1] | Potency [2] | Potency [3] | Potency [4]

COc1ccc(C[C@@H](C)[C@@H](C)Cc2ccc(OC)c(OC)c2)cc1OC
active: Potency [1] 21.7 µM | Potency [2] 6.11 µM | Potency [3] 12.2 µM | Potency [4] 24.3 µM

COc1cc2c(c(OC)c1OC)-c1c(cc3c(c1OC)OCO3)C1OC2[C@@H](C)[C@H]1C (stereo partly specified)
inactive: Potency [1] | Potency [2] | Potency [3] | Potency [4]

CC(C)(O)Cc1ccccc1
inactive: Potency [1] | Potency [2] | Potency [3] | Potency [4]

CC(C)CCOC(=O)c1ccccc1
inactive: Potency [1] | Potency [2] | Potency [3] | Potency [4]

CC/C=C\CCOC(=O)c1ccccc1
inactive: Potency [1] | Potency [2] | Potency [3] | Potency [4]

COC1=C(C)C(=O)O[C@]12C(=O)C(C)=C1CCCCN3[C@H]([C@@H]4C[C@H](C)C(=O)O4)CC[C@]132
inactive: Potency [1] | Potency [2] | Potency [3] | Potency [4]

O=C1CCC[C@H]2[C@@H]3CCCN4CCC[C@H](CN12)[C@H]34
inactive: Potency [1] | Potency [2] | Potency [3] | Potency [4]

O=c1c2ccccc2nc2n1CCC2
inactive: Potency [1] | Potency [2] | Potency [3] | Potency [4]

CCNC(=O)CCCC=CC[C@@H]1[C@H](C=CC(O)CCc2ccccc2)[C@@H](O)C[C@@H]1O (stereo partly specified)
inactive: Potency [1] | Potency [2] | Potency [3] | Potency [4]

CC12CCC3C(CCC4CC(O)CCC43C)C1CC(O)C2 (stereo unspecified)
inactive: Potency [1] | Potency [2] | Potency [3] | Potency [4]

CC(C)CNC(=O)/C=C/C=C/c1ccc2c(c1)OCO2
inactive: Potency [1] | Potency [2] | Potency [3] | Potency [4]

COc1cc(C/C=C\c2ccccc2)c(OC)cc1O
inactive: Potency [1] | Potency [2] | Potency [3] | Potency [4]

COc1ccc(/C=C/C(=O)c2c(OC)cc(O)cc2OC)cc1
inactive: Potency [1] | Potency [2] | Potency [3] | Potency [4]

CC1C2CC(CC2C2CCCC(O)C2)C1(C)C (stereo unspecified)
inactive: Potency [1] | Potency [2] | Potency [3] | Potency [4]

CCCCC[C@H](O)/C=C/C=C/C/C=C\CCCC(=O)O
inactive: activity change, negative = inhibition [1] -30.5% [at 0.757 µM] | activity change, negative = reduced viability [2] -19.5% [at 0.757 µM] | activity change, negative = lower viability [3] 9.71% [at 0.757 µM] | activity change, negative = inhibition [4] 8.09% [at 0.757 µM]

CCCCC/C=C\C[C@@H]1O[C@H]1C(O)/C=C\C/C=C\CCCC(=O)O (stereo partly specified)
inactive: activity change, negative = inhibition [1] 2.65% [at 0.757 µM] | activity change, negative = reduced viability [2] 5.76% [at 0.757 µM] | activity change, negative = lower viability [3] 11% [at 0.757 µM] | activity change, negative = inhibition [4] 17.5% [at 0.757 µM]

CCCC(=O)OCc1ccccc1
inactive: Potency [1] | Potency [2] | Potency [3] | Potency [4]

C=C(C)[C@H]1CC=C(CO)CC1
inactive: Potency [1] | Potency [2] | Potency [3] | Potency [4]

CCCC/C=C/C=C\C=O
inactive: Potency [1] | Potency [2] | Potency [3] | Potency [4]

CCC1(CC)C(=O)NC(=O)N(c2ccccc2)C1=O
inactive: Potency [1] | Potency [2] | Potency [3] | Potency [4]

CCOC(=O)c1c(C)nc(C)c(C(=O)OCC)c1-c1ccccc1
inactive: Potency [1] | Potency [2] | Potency [3] | Potency [4]

COC(=O)CC1[C@@]2(C)C[C@]34OC5(C)OC6(C7CC(=O)OC(c8ccoc8)[C@]7(C)CCC6(O5)[C@]13C)C(OC(C)=O)[C@]4(OC(C)=O)C2OC(C)=O (stereo partly specified)
inactive: Potency [1] | Potency [2] | Potency [3] | Potency [4]

O=c1ccn([C@H]2C[C@H](O)[C@@H](CO)O2)c(=O)[nH]1
inactive: Potency [1] | Potency [2] | Potency [3] | Potency [4]

C/C=C/c1ccc2oc(-c3ccc(O)cc3)c(C)c2c1
inactive: Potency [1] | Potency [2] | Potency [3] | Potency [4]

CN[C@H]1[C@@H](O)[C@@H]2O[C@@H]3O[C@H](C)CC(=O)[C@]3(O)O[C@@H]2[C@@H](NC)[C@H]1O
active: Potency [1] 5.44 µM | Potency [2] 7.69 µM | Potency [3] 2.43 µM | Potency [4] 1.72 µM

C=C1C2C[C@H](O)C(C)(C)[C@@]2(O)[C@H](O)C[C@]23C[C@@](C)(O)[C@H](CC[C@H]12)[C@H]3O (stereo partly specified)
inactive: Potency [1] | Potency [2] | Potency [3] | Potency [4]

COc1ccc(CCC(=O)O)cc1
inactive: Potency [1] | Potency [2] | Potency [3] | Potency [4]

CC(C)CCOC(=O)CC(C)C
inactive: Potency [1] | Potency [2] | Potency [3] | Potency [4]

C=C[C@](C)(O)CC[C@@H]1[C@@]2(C)CCCC(C)(C)[C@@H]2CC[C@@]1(C)O
inactive: Potency [1] | Potency [2] | Potency [3] | Potency [4]

Cc1ccnc(N)c1
inactive: Potency [1] | Potency [2] | Potency [3] | Potency [4]

CC(=O)O[C@@H]1[C@H](OC(=O)CC(C)C)c2c(ccc3ccc(=O)oc23)OC1(C)C
inactive: Potency [1] | Potency [2] | Potency [3] | Potency [4]

COC(=O)c1c(C)cc(O)c(C=O)c1O
inactive: Potency [1] | Potency [2] | Potency [3] | Potency [4]

CN1CC[C@@]2([C@@]34CCN(C)C3Nc3ccccc34)c3ccccc3NC12 (stereo partly specified)
inactive: Potency [1] | Potency [2] | Potency [3] | Potency [4]

C[C@@H]1CC2OC(=O)[C@@]3(C)C(=O)CC[C@@](C)(C23)[C@@]1(O)CCc1ccoc1 (stereo partly specified)
inactive: Potency [1] | Potency [2] | Potency [3] | Potency [4]
